# In PubChem BioAssay (NCI):
# Where “and” joins values, the source holds several entries; their conditions need not be identical. Equal entries are not always repeated. The panel holds about 83,000 compounds, 20% with a hit somewhere; the sample as a whole holds those more often.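 Note: values are percent growth. 100 is the growth of untreated cells, values between 100 and 0 indicate rising inhibition; between -100 and 0 indicates cell death.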 Calls of active or inactive are those of the source. The calls were made as follows: active = growth percent below 10; inactive = the rest.
# Test system: HL-60(TB) leukemia
# Assay: NCI-60 one-dose screen, 48 h (100 = growth as untreated, 0 = no growth, -100 = all killed)
# Settings: 10 µM unless noted
row,Structure (SMILES),growth
1,N=C(N)c1ccc(-c2ccc(/C=C/c3ccccc3)s2)cc1,-39.5% (active)
2,N=C(N)c1ccc(-c2ccc(-c3ccc(Cl)cc3)s2)nc1,-39.1% (active)
3,Cn1c(=O)c2c(nc3n2CCN(CCc2ccc(OCCN4CCOCC4)cc2)C3)n(C)c1=O,101% (inactive)
4,COC(=O)C1=COC(C)C2C[n+]3ccc4c([nH]c5ccccc54)c3CC12 (centres undefined),106% (inactive) and 103% (inactive)
5,COC(c1ccc2c(c1)OCO2)C(C)Br (centres undefined),94.7% (inactive)
6,COc1cccc(-c2nn(-c3ccccc3)cc2-c2ccnc(NCCNC(=O)Nc3cccc(C(F)(F)F)c3)c2)c1,2.15% (active)
7,ON=C1CCCCCCCC1,61.9% (inactive) and 105% (inactive)
8,CNCCNc1nc2ccccc2c2c(=O)c3cc(F)ccc3oc12,95.4% (inactive)
9,COc1ccc(-c2ccc3c(c2)sc2nc(-c4ccc(F)cc4)cn23)cc1,92% (inactive)
10,Cc1nn(-c2ccccc2)c(Oc2ccc(Cl)cc2)c1/C=N\N=c1/sc2ccccc2n1C,78% (inactive)
11,C#CCn1cc(C=C2C(=O)NC(=S)NC2=O)c2cc(Cl)ccc21,-4.45% (active)
12,Clc1ccc2c(NCCNc3nc(N4CCCCC4)nc4ccccc34)ccnc2c1,-61.2% (active)
13,Cc1ccccc1CNc1ccc(N2CCOCC2)cc1,102% (inactive)
14,O=C1Cc2ccccc2C(=O)O1,89.1% (inactive)
15,C=C1c2c(C)nn(-c3ccc(OC)cc3)c2N(C)C23C[C@@H]1C1(C)c4c(C)nn(-c5ccc(OC)cc5)c4N(C)C(C)(C[C@H]12)C3 (some centres undefined),-2.21% (active)
16,COc1cc(-c2nc(/C=C3/C(=O)Nc4ccccc43)c3ccccn23)cc(OC)c1OC,89.6% (inactive)
17,CCN(CC)CCOc1cccc2c1C(=O)c1cccc(OCCN(CC)CC)c1C2=O,19.7% (inactive)
18,Cc1cc(N(CCCNc2ccnc3cc(Cl)ccc23)Cc2ccco2)nc(N2CCOCC2)n1,45.5% (inactive)
19,Clc1ccc(N/N=C/c2ccccn2)nc1,-15.4% (active)
20,COc1ccc(OC)c(C(=O)/C=C/c2cc3c(c(OC)c2OC)OCO3)c1,48.6% (inactive)
21,O=C1Nc2ccccc2/C1=C/c1cn(C(=O)c2c(Cl)cccc2Cl)c2ccccc12,72.1% (inactive)
22,COc1ccccc1/C=C/C(=O)/C=C/c1ccccc1OC,15.1% (inactive) and 18.7% (inactive)
23,Nc1nc(N)nc(N2CCCCC2)n1,97.9% (inactive)
24,CC1Cc2c(Cl)ncnc2N(C)c2ccc(F)cc21 (centres undefined),91.6% (inactive)
